Laboratory results: article PMC7862700, “An all-to-all approach to the identification of sequence-specific readers for epigenetic DNA modifications on cytosine”

Key:
Assay in all cases: DAPPL (digital affinity profiling via proximity ligation, sequencing); 10 mM Tris-HCl pH 7.5, 50 mM NaCl, 1 mM DTT, 4% glycerol, room temperature, 30 min; GST-TFs on glutathione beads, 16-mer random dsDNA library, 0.1% formaldehyde crosslink after washing; high values mean tight binding
FEV = target: T1, FEV (Homo sapiens, UniProt Q99581 1-238); conditions: protein: recombinant; tags: N-terminal GST; dsDNA, one strand shown
T1 sequence: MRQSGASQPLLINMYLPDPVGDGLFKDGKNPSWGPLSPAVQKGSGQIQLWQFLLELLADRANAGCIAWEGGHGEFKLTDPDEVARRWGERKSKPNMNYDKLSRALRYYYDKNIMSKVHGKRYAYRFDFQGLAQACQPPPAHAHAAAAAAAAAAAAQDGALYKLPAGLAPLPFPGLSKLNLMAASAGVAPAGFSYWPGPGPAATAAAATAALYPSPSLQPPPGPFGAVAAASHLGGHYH
In short: (§1)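 Binding signal is each hexamer's read frequency for a factor divided by its frequency in the tag-only sample. The factors were GST-fused human transcription factors from yeast, captured on glutathione beads, DNA-barcoded and pooled with that sample. Pools were incubated with 200 nmole of a random double-stranded 16-mer DNA library in Tris/NaCl/DTT/glycerol buffer at room temperature for 30 min, then washed, crosslinked with 0.1% formaldehyde, proximity-ligated with BsaI/T4 ligase (1 h, 37 °C), PCR-amplified and sequenced on an Illumina NextSeq500.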

ETV5 = ETV5 (Homo sapiens, UniProt P41161 1-510); conditions: protein: recombinant; tags: N-terminal GST; dsDNA, one strand shown
In short: as §1

HSF1 = HSF1 (Homo sapiens, UniProt Q00613 1-529); conditions: protein: recombinant; tags: N-terminal GST; chain copies: 3; dsDNA, one strand shown
In short: as §1

SPIC = target: T2, SPIC (Homo sapiens, UniProt Q8N5J4 1-248); conditions: protein: recombinant; tags: N-terminal GST; dsDNA, one strand shown
T2 sequence: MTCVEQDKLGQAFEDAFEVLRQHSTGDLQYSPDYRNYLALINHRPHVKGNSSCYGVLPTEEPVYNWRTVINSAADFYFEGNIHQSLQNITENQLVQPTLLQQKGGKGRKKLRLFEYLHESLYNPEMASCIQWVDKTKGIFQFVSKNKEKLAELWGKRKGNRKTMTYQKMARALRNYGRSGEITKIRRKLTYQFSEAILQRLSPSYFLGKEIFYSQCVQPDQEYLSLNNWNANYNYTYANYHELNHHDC
In short: as §1

ELF4 = ELF4 (Homo sapiens, UniProt Q99607 1-663); conditions: protein: recombinant; tags: N-terminal GST; dsDNA, one strand shown
In short: as §1

ELK4 = target: T3, ELK4 (Homo sapiens, UniProt P28324-2 1-405); conditions: protein: recombinant; tags: N-terminal GST; dsDNA, one strand shown
T3 sequence: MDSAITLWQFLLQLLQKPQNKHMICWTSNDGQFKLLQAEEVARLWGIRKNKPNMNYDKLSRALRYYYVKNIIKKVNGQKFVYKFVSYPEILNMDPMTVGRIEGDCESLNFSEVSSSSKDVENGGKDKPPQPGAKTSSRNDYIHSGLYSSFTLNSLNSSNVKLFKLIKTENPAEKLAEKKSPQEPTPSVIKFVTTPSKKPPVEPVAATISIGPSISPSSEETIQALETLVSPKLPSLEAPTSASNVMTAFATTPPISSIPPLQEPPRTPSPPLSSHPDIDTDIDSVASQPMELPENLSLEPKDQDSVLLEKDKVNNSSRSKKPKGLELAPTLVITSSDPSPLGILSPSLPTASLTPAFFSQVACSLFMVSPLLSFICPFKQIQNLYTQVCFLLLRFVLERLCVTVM
In short: as §1

ETV2 = target: T4, ETV2 (Homo sapiens, UniProt O00321 1-342); conditions: protein: recombinant; tags: N-terminal GST; dsDNA, one strand shown
T4 sequence: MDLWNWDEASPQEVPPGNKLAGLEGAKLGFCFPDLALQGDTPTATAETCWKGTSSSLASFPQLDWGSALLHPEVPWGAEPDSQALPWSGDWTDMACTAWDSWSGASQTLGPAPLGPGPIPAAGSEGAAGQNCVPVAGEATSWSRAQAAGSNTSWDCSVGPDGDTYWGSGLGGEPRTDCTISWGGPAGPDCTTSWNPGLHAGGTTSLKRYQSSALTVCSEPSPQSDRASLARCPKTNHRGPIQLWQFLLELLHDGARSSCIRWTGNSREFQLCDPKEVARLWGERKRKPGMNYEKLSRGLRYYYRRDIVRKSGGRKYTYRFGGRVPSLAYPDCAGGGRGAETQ
In short: as §1

ELF3 = target: T5, ELF3 (Homo sapiens, UniProt P78545 1-371); conditions: protein: recombinant; tags: N-terminal GST; dsDNA, one strand shown
T5 sequence: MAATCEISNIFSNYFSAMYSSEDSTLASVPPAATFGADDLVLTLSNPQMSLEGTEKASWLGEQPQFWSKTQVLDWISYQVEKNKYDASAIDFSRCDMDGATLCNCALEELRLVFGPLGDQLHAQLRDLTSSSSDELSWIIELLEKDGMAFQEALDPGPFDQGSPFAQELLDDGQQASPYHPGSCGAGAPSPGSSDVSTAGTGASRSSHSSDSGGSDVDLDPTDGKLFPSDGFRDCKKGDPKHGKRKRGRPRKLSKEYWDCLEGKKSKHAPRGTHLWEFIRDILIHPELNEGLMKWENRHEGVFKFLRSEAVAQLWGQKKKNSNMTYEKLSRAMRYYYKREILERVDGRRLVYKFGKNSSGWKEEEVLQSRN
In short: as §1

CRX = CRX (Homo sapiens, UniProt O43186 1-299); conditions: protein: recombinant; tags: N-terminal GST; dsDNA, one strand shown
In short: as §1

ETV1 = ETV1 (Homo sapiens, UniProt P50549 1-477); conditions: protein: recombinant; tags: N-terminal GST; dsDNA, one strand shown
In short: as §1

ETV5, sequence (P41161 whole entry): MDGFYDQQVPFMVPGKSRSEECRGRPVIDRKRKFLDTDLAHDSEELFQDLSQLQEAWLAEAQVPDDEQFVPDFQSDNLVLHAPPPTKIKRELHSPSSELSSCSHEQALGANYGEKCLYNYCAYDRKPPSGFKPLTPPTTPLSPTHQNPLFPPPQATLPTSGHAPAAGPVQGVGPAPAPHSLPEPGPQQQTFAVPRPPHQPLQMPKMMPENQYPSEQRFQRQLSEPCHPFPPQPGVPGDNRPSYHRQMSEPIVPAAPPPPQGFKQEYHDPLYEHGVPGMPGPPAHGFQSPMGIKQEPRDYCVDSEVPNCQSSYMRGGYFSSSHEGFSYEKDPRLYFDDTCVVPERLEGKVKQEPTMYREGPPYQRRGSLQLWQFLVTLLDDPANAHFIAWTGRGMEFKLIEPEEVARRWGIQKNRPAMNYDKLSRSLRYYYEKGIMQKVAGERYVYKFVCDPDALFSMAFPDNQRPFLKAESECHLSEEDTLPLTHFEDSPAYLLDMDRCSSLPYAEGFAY
ELF4, sequence (Q99607 whole entry): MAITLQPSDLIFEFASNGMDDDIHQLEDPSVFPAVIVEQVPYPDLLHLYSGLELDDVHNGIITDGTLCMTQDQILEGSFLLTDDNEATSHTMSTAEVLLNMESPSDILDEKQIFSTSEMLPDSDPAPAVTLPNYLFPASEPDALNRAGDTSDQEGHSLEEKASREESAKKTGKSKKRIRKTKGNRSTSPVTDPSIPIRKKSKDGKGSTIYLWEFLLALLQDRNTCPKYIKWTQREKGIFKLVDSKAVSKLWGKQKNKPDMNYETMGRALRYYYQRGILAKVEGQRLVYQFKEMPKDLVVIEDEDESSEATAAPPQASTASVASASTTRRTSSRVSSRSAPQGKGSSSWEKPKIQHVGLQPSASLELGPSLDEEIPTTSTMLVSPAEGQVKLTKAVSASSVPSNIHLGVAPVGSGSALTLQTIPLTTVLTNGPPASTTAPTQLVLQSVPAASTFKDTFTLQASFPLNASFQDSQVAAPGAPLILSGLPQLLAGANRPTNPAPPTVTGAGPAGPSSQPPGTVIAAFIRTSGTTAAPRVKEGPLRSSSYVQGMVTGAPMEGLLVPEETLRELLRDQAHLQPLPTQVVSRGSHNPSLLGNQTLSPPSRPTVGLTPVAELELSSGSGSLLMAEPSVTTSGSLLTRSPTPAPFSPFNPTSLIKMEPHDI
CRX, sequence (O43186 whole entry): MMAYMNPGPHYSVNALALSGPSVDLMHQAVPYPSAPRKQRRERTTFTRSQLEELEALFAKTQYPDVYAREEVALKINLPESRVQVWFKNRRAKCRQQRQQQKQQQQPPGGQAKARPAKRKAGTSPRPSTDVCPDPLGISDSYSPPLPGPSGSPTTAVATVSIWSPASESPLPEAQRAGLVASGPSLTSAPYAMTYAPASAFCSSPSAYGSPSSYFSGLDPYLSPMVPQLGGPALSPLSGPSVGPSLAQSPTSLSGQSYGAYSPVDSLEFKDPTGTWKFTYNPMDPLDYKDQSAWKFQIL
ETV1, sequence (P50549 whole entry): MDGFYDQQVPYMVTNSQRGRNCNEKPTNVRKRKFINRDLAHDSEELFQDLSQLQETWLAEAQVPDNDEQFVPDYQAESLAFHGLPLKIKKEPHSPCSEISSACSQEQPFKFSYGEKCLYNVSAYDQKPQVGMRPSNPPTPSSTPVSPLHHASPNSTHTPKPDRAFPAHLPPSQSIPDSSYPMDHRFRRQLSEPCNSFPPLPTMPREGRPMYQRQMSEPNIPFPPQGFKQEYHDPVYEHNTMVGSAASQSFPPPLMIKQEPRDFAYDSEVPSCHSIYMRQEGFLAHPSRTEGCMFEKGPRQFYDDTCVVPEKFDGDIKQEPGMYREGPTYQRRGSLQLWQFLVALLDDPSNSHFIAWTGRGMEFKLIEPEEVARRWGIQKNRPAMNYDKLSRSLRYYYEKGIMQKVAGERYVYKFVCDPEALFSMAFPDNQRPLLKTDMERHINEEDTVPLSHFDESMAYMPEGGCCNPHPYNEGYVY
HSF1, sequence (Q00613 whole entry): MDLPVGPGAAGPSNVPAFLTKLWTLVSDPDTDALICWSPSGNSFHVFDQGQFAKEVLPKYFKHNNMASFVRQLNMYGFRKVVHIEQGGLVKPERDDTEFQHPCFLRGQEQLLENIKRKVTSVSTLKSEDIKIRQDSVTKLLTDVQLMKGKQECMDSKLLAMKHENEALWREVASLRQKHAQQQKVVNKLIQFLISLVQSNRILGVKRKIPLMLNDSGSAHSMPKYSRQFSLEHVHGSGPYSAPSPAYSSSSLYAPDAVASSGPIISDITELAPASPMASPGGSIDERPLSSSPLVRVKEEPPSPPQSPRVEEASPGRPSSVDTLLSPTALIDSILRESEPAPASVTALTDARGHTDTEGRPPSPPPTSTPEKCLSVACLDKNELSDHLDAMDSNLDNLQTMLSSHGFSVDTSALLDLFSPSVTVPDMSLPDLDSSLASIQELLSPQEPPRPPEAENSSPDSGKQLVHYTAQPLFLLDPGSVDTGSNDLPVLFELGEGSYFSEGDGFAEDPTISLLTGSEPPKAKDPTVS

Q: How did the binding signal (FEV) turn out when CTCGCT was run?
A: Its binding signal is 1.67 fold enrichment (6-mer frequency, TF over GST control).

Q: What about the binding signal (ETV5) of the same sequence?
A: Its binding signal is 1.66 fold enrichment (6-mer frequency, TF over GST control).

Q: And the binding signal (HSF1)?
A: Its binding signal is 1.66 fold enrichment (6-mer frequency, TF over GST control).

Q: What about the binding signal (SPIC) of the same sequence?
A: The binding signal was 1.76 fold enrichment (6-mer frequency, TF over GST control).

Q: And the binding signal (ELF4)?
A: The binding signal was 1.56 fold enrichment (6-mer frequency, TF over GST control).

Q: And the binding signal (ELK4)?
A: The binding signal was 1.68 fold enrichment (6-mer frequency, TF over GST control).

Q: What about the binding signal (ETV2) of the same sequence?
A: The binding signal was 1.52 fold enrichment (6-mer frequency, TF over GST control).

Q: And the binding signal (ELF3)?
A: Its binding signal is 1.83 fold enrichment (6-mer frequency, TF over GST control).

Q: What about the binding signal (CRX) of the same sequence?
A: Its binding signal is 1.37 fold enrichment (6-mer frequency, TF over GST control).

Q: What about the binding signal (ETV1) of the same sequence?
A: The binding signal was 1.71 fold enrichment (6-mer frequency, TF over GST control).
